From PubChem
Only a sample is shown.
aSyn 5UTR act = Activators via SNCA 5'UTR binding, MLPCN; alpha-synuclein 5'UTR reporter, activators screen; activity score, % (tested at 7.5 µM), hits read low; actives 7.1% (n = 300,000); AID 1814, 2009; in the data active = activity score below about -60%
Numbers without * were called inactive.

SMILES | aSyn 5UTR act
CN1c2ccccc2Oc2nnc(N3CCN(Cc4ccccc4)CC3)cc21 | -97*
O=C(Nc1cccc(NC(=O)c2ccccc2Cl)c1)c1ccc([N+](=O)[O-])o1 | 86
CC1CCN(CCCOc2ccc(OCc3ccccc3)cc2)CC1 | -69*
CSc1ccccc1OCc1cc(C(=O)N(C)Cc2nonc2C)no1 | -119*
CC(=O)c1cccc(OCc2cc(C(=O)N3C[C@@H](C)O[C@@H](C)C3)no2)c1 | -75*
Cc1cccc(NC(=O)c2ccccc2OCC(=O)c2ccc(F)cc2)c1 | 30
Cc1ccsc1/C=N/Nc1nc2ccccc2[nH]1 | -213*
O=C(COC(=O)c1c(F)cccc1Cl)NC1CCCC1 | -78*
Cc1ccc(-c2nnc(-c3ccccc3)o2)cc1Br | -149*
Oc1ccc(-c2cn3ccccc3n2)cc1O | -124*
NC(=O)c1c(NC(=O)c2cccs2)sc2c1CCCCCC2 | -122*
COC(=O)c1ccc2c(c1)C(=O)/C(=C/c1ccc(C)cc1)O2 | -143*
COC(=O)c1ccc(CC(=O)c2nc3ccccc3s2)cc1 | -63*
c1cc2cc(-c3c(-c4ccc5c(c4)OCO5)noc3-c3ccsc3)ccc2[nH]1 | -81*
COc1cccc(N2CCN(C(=O)c3ccc(CS(=O)c4ccc(C)cc4)o3)CC2)c1 (centres undefined) | 97
COC(=O)c1c(NC(=O)/C=C/C(=O)O)sc(C)c1-c1ccc(C(C)C)cc1 | -68*
COc1ccc(N2CCN(C(=O)c3ccc(NS(=O)(=O)c4cccs4)cc3)CC2)cc1 | -75*
CCc1ccc(C(=O)COC(=O)c2n[nH]c3ccccc23)cc1 | -129*
O=C(O)CCCN1C(=O)/C(=C/c2ccc(-c3nc4ccccc4s3)o2)SC1=S | -76*
Cc1cc(C)nc(Nc2ccc(C(=O)O)cc2)n1 | -157*
O=C(Nc1ccc2c(c1)COC2=O)c1ccc(Cl)c(Cl)c1 | -143*
CC(=O)Nc1cccc(C(=O)N/N=C/c2ccccc2F)c1 | -109*
S=C(N/N=C1\CCc2ccccc21)NC1CCCCC1 | -106*
Cc1cc(C)cc(NC(=O)/C(C#N)=C/c2cn(CC(=O)NCc3ccco3)c3ccccc23)c1 | 111
CCCC(=O)Nc1nc2ccc(OCC)cc2s1 | -105*
SMILES | aSyn 5UTR act
Cc1cc(C(=O)Nc2ccc3c(c2)OCO3)no1 | -107*
COc1ccccc1Nc1nc(Cl)c(C=O)s1 | -104*
COc1ccc(NC(=O)c2cccs2)c([N+](=O)[O-])c1 | -161*
COc1cc(/C=N/Nc2ccccn2)ccc1OCC(C)C | -127*
Cc1[nH]c(C)c(C(=O)/C=C/c2ccc([N+](=O)[O-])cc2)c1C | -232*
O=C(Nc1ccccc1)N(O)c1ccc(Cl)cc1 | -122*
COc1cccc(/C=N/Nc2cc(N3CCOCC3)ncn2)c1O | 72
CC1(c2ccncc2)Nc2ccccc2-c2nc3ccccc3n21 (centres undefined) | -66*
C=CCn1c(O)c(N=NC(=S)Nc2ccccc2F)c2cc(S(=O)(=O)N3CCOCC3)ccc21 | 78
COc1ccc(-n2nnnc2-c2cccc(OC)c2)cc1 | 64
COc1ccc(-c2nc(-c3ccccn3)no2)cc1 | 107
CC(C)(C)c1ccc(-c2noc(CCC(=O)NCC3CCCO3)n2)cc1 (centres undefined) | 104
CCOC(=O)c1cnn(-c2ccccn2)c1N | -116*
Cc1cccc(N2CCN(C(=O)CCCOc3ccccc3)CC2)c1C | -86*
Clc1ccc(OCCSc2ncccn2)c(Br)c1 | -114*
O=C(c1ccccc1)c1ccc(Cn2cc(-c3ccccc3)nn2)cc1 | -135*
Cc1ccc(-c2nn3c(C)nnc3s2)cc1NC(=O)c1cccs1 | -64*
O=C(NC(=S)Nc1ccc(Cl)cc1)c1ccccc1 | -177*
CCOc1c(OC(C)=O)ccc(/C=C/c2ccc3cccc(OC)c3n2)c1[N+](=O)[O-] | -76*
Cc1ccnc(NC(=O)c2cccc(OC(F)F)c2)n1 | -77*
Cn1c(SCc2c(F)cccc2Cl)nnc1-c1cccs1 | -83*
Cc1ccc2c(c1)C(=O)C(=O)N2CCCOc1ccccc1C | -110*
Cn1c(CNc2ccccc2O)nc2ccccc21 | -154*
Cc1cccc(N=Nc2c(O)[nH]c3ccc(Br)cc23)c1 | -72*
COc1ccccc1NC(=O)C(=O)c1cn(CC(=O)N2CCOCC2)c2ccccc12 | -119*
SMILES | aSyn 5UTR act
Cc1ccc(-c2nnc(-c3cccs3)o2)cc1 | -93*
CCCCNc1c(-c2ccc(-c3cccc(Cl)c3)cc2)nc2ccccn12 | -105*
CC1CCc2sc(C(=O)NCc3ccccn3)cc2C1 (centres undefined) | -112*
CCC1CSC(Nc2ccc(C(=O)/C=C/c3ccc(Oc4ccccc4)cc3)cc2)=N1 (centres undefined) | -88*
Cc1ccc(NC(=O)c2ccc3nsnc3c2)c(C)c1 | -102*
COc1cc2c(cc1OC)-c1cc(Nc3ccc(N(C)C)cc3)nc(=O)n1CC2 | 52
NC(=O)C1=C[C@H](c2ccccc2)C[C@H](OCc2ccc(CO)cc2)O1 | -67*
